The source of these data is PubChem BioAssay (NCI).

Compounds without any hit were thinned out: in the full panel of roughly 79,000, 15% have a hit. A number with no mark means an inactive call. Activity calls are given as the source filed them. Rule as the data show it: active = growth inhibition above about 70%; inactive = the rest.

This experiment can be described thus: NCI Yeast Anticancer Drug Screen. Data for the mlh1 strain (AID 171).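 Also: 0% = growth of vehicle-treated control cultures of the same strain.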 As to conditions: S. cerevisiae mlh1 strain growth inhibition, active compounds read high. The protocol: Growth inhibition of yeast strains with defined genetic alterations is measured as a screen for potential anti-cancer activity. Selected strains with alterations in DNA damage repair or cell cycle control were exposed to compounds and growth inhibition was measured relative to vehicle treated controls. The strain used in this assay is mlh1

`S=C(N/N=C/c1ccccn1)Nc1ccc(Cl)cc1`: the growth inhibition is -5% (at 1.2 µM); -9% (at 3.7 µM); -5% (at 11.0 µM); 12% (at 33.0 µM); 51% (at 100.0 µM).
In the case of `O=C1NC(=O)C2C3C=CC(C3)C12` (stereo not given), the growth inhibition (at 1.2 µM) was 1%; the growth inhibition (at 3.7 µM) is 12%; the growth inhibition (at 11.0 µM) was 79% (active); the growth inhibition (at 33.0 µM) was 95% (active); the growth inhibition (at 100.0 µM) was 97% (active).
The matching figures for `C=C1CC(Cn2cc(Br)c(=O)[nH]c2=O)(c2ccc(-c3ccccc3)cc2)OC1=O` (stereo not given): 2%, 10%, 28%, 41% and 94% (active).
The corresponding values for `COc1cc(C2c3cc4c(cc3OC(Nc3ccccc3)C2C)OCO4)cc(OC)c1O` (stereo not given) are -3%, -1%, 0%, -3% and 61%.
As to `CCC(C)COC(=O)c1ccc(N=Cc2ccc(C=Nc3ccc(C(=O)OCC(C)CC)cc3)cc2)cc1` (stereo not given), the growth inhibition (at 1.2 µM) is 0%; the growth inhibition (at 3.7 µM) is 3%; the growth inhibition (at 11.0 µM) is 2%; the growth inhibition (at 33.0 µM) was 10%; the growth inhibition (at 100.0 µM) is 19%.
The corresponding values for `CC1(Cl)CC(O)C2(CC1Br)C1(C)OC1C1OC1(Br)C2(C)C` (stereo not given) are -19%, -22%, -18%, 66% and 97% (active).
The corresponding values for `COc1ccc(/C=C2\SC(=S)N(/C=C/c3nc4ccccc4[nH]c3=O)C2=O)cc1OC` are 1%, 5%, 28%, 76% (active) and 91% (active).
The matching figures for `CC(C)C1=CCC2C(=C1)CCC1C(C)(C(=O)O)CCCC21C` (stereo not given) (tested in a mixture with another compound): 12%, 11%, 6%, 43% and 96% (active).
